# MCF10A rereplic – inducers of DNA re-replication in MCF 10A breast cells | 2.9% of 350,000 active | MCF 10A DNA re-replication, Hoechst nuclear intensity, 48 h | AID 624296 | Potency, µM (highest dose often 46.1 µM), inactives show top-dose activity, positive = re-replication, hits mostly activators; note: potency is the fitted concentration of half-maximal effect; % of control where 0% means no effect; nearly all actives have a fitted effect of over 50% in size
# TDP1 cell noCPT – qHTS for Inhibitors of human tyrosyl-DNA phosphodiesterase 1 (TDP1): qHTS in cells in absence of CPT; DT40 Tdp1-/- hTDP1 cells, no CPT, ATP luminescence, 48 h; Potency, µM (doses to about 46.2 µM), for the others: top-dose activity change, negative = growth inhibition, most hits filed as inhibitors; 15% of 420,000 active; note: potency is the fitted concentration of half-maximal effect; % is set by controls: 0 for no effect and ±100 for the full control effect; nearly all actives have a fitted effect of over 55% in size
#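 No-CPT arm: Tdp1-/-;hTDP1 DT40 cells (400/well) plus compounds, incubated ≥48 hr at 37 °C. Readout CellTiter-Glo luminescence.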
# Chronic BCR inh – inhibitors of chronic active B-cell receptor signaling | ABC-DLBCL IkBa-CBG/CBR reporter, luminescence ratio, 4 h | Potency, µM (titrated, usually from 46.1 µM), for inactives: at the top dose activity change, negative = inhibition, most hits filed as inhibitors | 0.05% of 340,000 active | AID 493014; active = well fitted inhibition curve with a large enough effect in the signal ratio, with a control signal flat, not every such curve was filed as active; inconclusive = small, poorly fitted or top-dose-only effect, or effect the other way, or a change in a side signal; the % refers to the signal ratio;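 note: potency is the fitted concentration of half-maximal effect; plate controls were basal doxycycline-induced cells for no effect and cells given 10 µM MG132 for full effect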
#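 Compounds up to 46 uM were incubated four hours with TMD8 cells whose green CBG68 luciferase is fused to IkappaBalpha; red CBR luminescence normalised the signal, and concentration-effect curves were fitted to fusion, red and ratio data.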
# TDP1 cell CPT – DT40-hTDP1 cell growth loss with CPT; chicken DT40 Tdp1-/-;hTDP1 cells + 20 nM CPT, ATP luminescence, 48 h; 12% of 420,000 active; Potency, µM (doses to about 46.2 µM), for inactives: top-dose activity change, negative = growth inhibition, usual class: inhibitors; note: potency is the fitted concentration of half-maximal effect; % is set by controls: 0 for no effect and ±100 for the full control effect; nearly all actives have a fitted effect of over 55% in size
#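 Chicken DT40 Tdp1-/- cells complemented with human TDP1, 400 cells/well, exposed to compounds plus 20 nM camptothecin for at least 48 h at 37 C; viability read as ATP content by CellTiter-Glo luminescence.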
# SW480 rerep – DNA re-replication induction in SW480 cells. SW480 DNA re-replication, Hoechst DNA content imaging, 48 h. AID 624297. 1.8% of 340,000 active. Potency, µM (titrated, usually from 46.1 µM), inactives show at the highest dose re-replication activation, actives largely listed as activators; note: potency is the fitted concentration of half-maximal effect; % of control where 0% means no effect; nearly all actives have a fitted effect of over 55% in size
#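 First, 250 cells per well were seeded. Next, compound or vehicle (23 nL) was pinned in, plates sat 48 hr at 37 C. Finally Hoechst was added for 40 min before fluorescence scanning.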
# IL-1B inflam inh – inflammasome signaling inhibition, IL-1 beta readout. AID 743279. activity change, % at 57.5 µM. 4.7% of 360,000 active. THP-1 LPS/ATP IL-1B secretion, AlphaLISA, 16 h; active compounds read low; in the data active = activity change below about -50%; inconclusive = mostly about -30% to -49%; note: % is set by controls: 0 for no effect and ±100 for the full control effect
#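 THP-1 cells pretreated 1 hr with compounds (up to 57.5 uM final), then stimulated with LPS (250 ng/mL final) plus ATP (1.25 mM final); secreted IL-1B measured by AlphaLISA after 16 hr, decreased signal indicating inhibition.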
# Active calls of the source: *; ? = inconclusive; · = no result shown; [ ] = dose if it differs, or a comment. A selection: hits, their analogues and other compounds. The true share with any hit is near 19%. Unless noted, calls come from the whole dose curve; as a rule, active = well fitted curve in the direction sought with a large enough effect; inconclusive = small, poorly fitted or top-dose-only effect, or another doubt; inactive = no such curve, though single readings can be large; an effect the other way counts as inactive or inconclusive.
SMILES,MCF10A rereplic,TDP1 cell noCPT,Chronic BCR inh,TDP1 cell CPT,SW480 rerep,IL-1B inflam inh
Cc1ccccc1Cn1cnc2c(cnn2C(C)(C)C)c1=O,3.8%,?,-4.4%,?,-0.3%,-22.3
Cc1cc(C)nc(NNS(=O)(=O)c2ccc(F)c(Cl)c2)n1,-1.3%,?,-22.2%,23.1µM*,2.2%,22.6
Cc1nn(CC(=O)NCc2ccco2)c(=O)c2cc3ccccc3n12,·,-8.6%,·,3.1%,·,·
CCc1cccc(NC(=O)Cn2c(=O)c3cccn3c3ccccc32)c1,18.4µM*,?,-10.9%,-4.7%,3.0%,20.5
C=CCN1C(=O)C2(NC(=O)c3ccccc3N2)c2ccccc21 (stereo not drawn),?,?,?,18.4µM*,18.4µM*,52.7
Cc1nc2ccccc2n1CCc1nc2c3ccccc3nc(SCC(=O)Nc3cccc(C(F)(F)F)c3)n2n1,·,?,-3.5%,?,·,·
CCc1ccc(OCCCn2c(-c3ccc(Cl)cc3)nc3ccccc3c2=O)cc1,·,-5.1%,·,-27.9%,·,·
CC(=O)c1cccc(NC(=O)CSc2nnc3ccc(-c4ccc(C)cc4)nn23)c1,·,-9.6%,?,-29.4%,·,·
CC1=C(C(=O)Nc2ccccc2C(=O)N2CCCCC2)SCCO1,-22.8%,26.8%,-0.1%,-12.4%,-15.3%,13.4
COc1ccc(Cl)cc1N1C(=O)CC(N2CCN(S(=O)(=O)c3ccccc3F)CC2)C1=O (stereo not drawn),5.0%,-8.1%,1.4%,-15.0%,?,19.5
COCCNc1c(-c2ccc(O)cc2)nc2ccc(Cl)cn12,4.2%,-100.7%,?,32.6µM*,-3.4%,-13.0
COc1cccc(NC(=O)Nc2cc(Cl)ccc2C)c1,-10.5%,?,-1.9%,?,-6.3%,-75.8*
CCCCCCSc1ccc(-c2nc3cnccn3c2NCCCC)cc1,?,20.6µM*,-1.4%,?,20.6µM*,0.0
CCOC(=O)C1CCN(C(=O)c2ccc(N3CCCC3=O)cc2)CC1,1.2%,19.6%,3.4%,-1.1%,-5.2%,11.1
Nc1ccc(C(=O)OCC(=O)N2c3ccccc3Sc3ccccc32)cc1[N+](=O)[O-],?,7.31µM*,?,?,-6.0%,-2.6
CC1Cc2ccccc2N1C(=O)CSc1nnc2c(n1)[nH]c1ccc(F)cc12 (stereo not drawn),-14.3%,20.6µM*,-4.5%,?,-8.5%[9.22 µM],?
O=C(N/N=C/c1ccc[nH]1)c1ccc([N+](=O)[O-])cc1,-2.3%,-23.9%,?,-20.4%,-9.8%,-1.5
COC(CNS(=O)(=O)c1ccc(S(=O)(=O)NC2CC2)cc1)OC,0.1%,21.0%,3.2%,-3.1%,-3.9%,-2.7
O=C(Nc1cccc(C(=O)O)c1)/C(=C\c1cccc([N+](=O)[O-])c1)NC(=O)c1ccc(Br)cc1,·,-3.5%,·,10.0%,·,-10.3
COc1ccc(-c2nc(-c3ccccn3)no2)cc1,-3.2%,?,?,14.6µM*,3.0%,-1.5
N#CCCN/N=C(\Cc1nc2ccccc2[nH]1)c1ccccc1,2.0%,?,?,?,0.2%,-13.2
COc1ccc(OC)c(CNC(=O)c2ccc(Sc3ccc(C)cc3)c(N)c2)c1,·,20.6µM*,?,23.1µM*,·,·
O=C(Cn1ccc2ccccc2c1=O)NCC(=O)N1CCN(c2ccccc2F)CC1,-13.9%,-13.9%,-7.7%,4.9%,-18.4%,-0.3
Cc1cccc(C)c1NC1=NC2(CCCCC2)N=C(N)N1,-0.2%,9.4%,-0.4%,-14.8%,-21.9%,?
COc1ccc(-n2c(=O)cnc3cnc(N(C)C)nc32)cc1,·,?,·,23.1µM*,·,·
SMILES,MCF10A rereplic,TDP1 cell noCPT,Chronic BCR inh,TDP1 cell CPT,SW480 rerep,IL-1B inflam inh
Cc1cc2[nH]c3c4ccccc4nc(C)c3c2cc1C,26.3%,2.59µM*,·,3.66µM*,10.4%,-112.4*
O=C(O)c1cn(Cc2ccccc2)nc1-c1cccnc1,1.0%,1.2%,0.0%,2.7%,13.6%,-1.8
COc1ccc(N2CCN(c3cc(C(=O)NC4CCCCC4)ncn3)CC2)cc1OC,·,?,·,?,·,-8.6
COc1ncc2ncc(=O)n(Cc3cccs3)c2n1,·,-20.8%,·,-5.3%,·,·
O=C(Nc1ccccc1C(=O)OCc1cc(=O)n2nc(C3CC3)sc2n1)c1cccc(F)c1,·,0.0%,·,-8.2%,·,·
CCc1nc2ccc(C(=O)NCc3cc(OC)ccc3OC)cc2nc1CC,·,?,-1.5%,16.4µM*,·,·
CC(=O)Nc1ccc(-c2ccnc3c2CC(C)(C(=O)Nc2ccc4c(c2)OCO4)O3)cc1 (stereo not drawn),·,?,·,18.4µM*,·,-51.5*
Cc1cccc(NC(=O)/C(C#N)=C/c2ccc(Sc3ccccc3)o2)c1C,18.4µM*,-28.4%,1.4%,-18.9%,?,-17.9
CCCCN(CC)CCNC(=O)c1cc2c(=O)n(C)c3ccccc3c2s1,?,23.1µM*,?,?,?,-86.2*
COc1ccc(C(=O)NCCc2nnc3ccc(SCC(=O)N4CCCCC4)nn23)cc1,-1.3%,9.2%,-0.4%,24.7%,?,-10.8
CCN(Cc1cc2ccccc2[nH]c1=O)S(=O)(=O)c1ccccc1,2.0%,-24.2%,?,-9.7%,8.7%,-11.6
O=C(c1ccc(NC2=NC3CS(=O)(=O)CC3S2)cc1)N1CCN(c2ccc([N+](=O)[O-])cc2)CC1 (stereo not drawn),-2.4%,0.2%,5.4%,-7.7%,-9.9%,0.0
CCN1C(=O)/C(=C/C=C2/CCCN2C)OC1=S,8.0%,5.17µM*,?,?,-3.8%,2.1
O=C(Nc1ccc2nn(-c3ccc(F)cc3)nc2c1)c1cccnc1,?,?,7.3%,?,29.7%,-0.1
C[C@H](CO)N1C[C@H](C)[C@@H](CN(C)Cc2cccc(F)c2)Oc2cc(-c3cccc(C#N)c3)ccc2S1(=O)=O,·,23.1µM*,·,?,·,?
COc1cc(NC(=O)N2CCC3(CC2)Nc2cc(F)ccc2-n2cccc23)cc(OC)c1OC,·,25.9µM*,·,16.4µM*,·,·
CNC(=O)c1c(C)noc1C,-0.5%,-5.1%,12.1%,1.2%,-3.6%,8.4

# Screening data deposited in PubChem BioAssay by National Center for Advancing Translational Sciences (NCATS).
